Experiment [1] has as its target Alpha-galactosidase (Coffea arabica) (UniProt Q42656). Kind of experiment: Counterscreen for Glucocerebrosidase Inhibitors: qHTS Assay for Coffee Bean alpha-Galactosidase at pH 4.5 (AID 957). Also: series mostly up to about 77 µM. The gist of the method: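 Coffee bean alpha-galactosidase 2 nM, substrate 4-MU-alpha-Gal 80 uM, pH 4.5 citrate/Tween-20, 20 min RT. Cpd titration 0.7 nM–77 uM. Stop pH 10, fluorescence 365/440 nm; Hill-equation AC50.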
On the technique in general: The purpose of a counterscreen is to sort out artefacts and off-target activity.

Experiment [2] has the same target. Nature of the experiment: Counterscreen for Glucocerebrosidase Inhibitors: qHTS Assay for Coffee Bean alpha-Galactosidase at pH 5.9 (AID 998). In outline: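 Green coffee bean enzyme (2 nM) with 4-methylumbelliferyl alpha-D-galactopyranoside (80 uM) in 50 mM citric acid, 0.005% Tween-20, pH 5.9, 20 min at room temperature; compounds 0.7 nM–77 uM. Stopped at pH 10, fluorescence Ex365/Em440; Hill-fit AC50.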

The source made the active and inactive calls. Calls follow the shape of the dose curve; as a rule, active = well fitted curve in the direction sought with a large enough effect; inconclusive = small, poorly fitted or top-dose-only effect, or another doubt; inactive = no such curve, though single readings can be large; an effect the other way counts as inactive or inconclusive.

Alpha-galactosidase (Coffea arabica), sequence (Q42656 whole entry, looked up): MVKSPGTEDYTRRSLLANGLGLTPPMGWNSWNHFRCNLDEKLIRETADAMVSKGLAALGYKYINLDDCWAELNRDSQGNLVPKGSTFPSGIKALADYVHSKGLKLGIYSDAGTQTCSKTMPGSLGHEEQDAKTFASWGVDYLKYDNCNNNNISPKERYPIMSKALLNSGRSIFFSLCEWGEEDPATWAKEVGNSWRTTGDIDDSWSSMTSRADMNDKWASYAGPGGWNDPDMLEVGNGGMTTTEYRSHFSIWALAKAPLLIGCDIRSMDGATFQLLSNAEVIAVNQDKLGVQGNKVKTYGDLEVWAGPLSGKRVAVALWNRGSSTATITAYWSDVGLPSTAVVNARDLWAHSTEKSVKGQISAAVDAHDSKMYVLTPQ

With `CCN(Cc1ccncc1)C(=O)[C@@H](CO)c1ccccc1`, the call in experiment [1] and in experiment [2] was inactive.
In the case of `CNCC[C@H](Oc1ccccc1OC)c1ccccc1`, the result in experiment [1] and in experiment [2] was inactive.
For the molecule `O=[N+]([O-])c1ccc(CSc2ncnc3c2ncn3[C@@H]2O[C@@H](CO)[C@@H](O)[C@H]2O)cc1`, the outcome in experiment [1] and in experiment [2] was inactive.
In the case of `OC[C@@H]1O[C@@H](n2cnc3c(NC4CCCCC4)ncnc32)[C@@H](O)[C@H]1O`, the molecule was called inactive in experiment [1] and in experiment [2].
Regarding `O=C(O)C[C@@H]1CCCc2ccccc2[C@H]1O`, the call in experiment [1] was inactive.
Turning to `FC(F)(F)c1cc(CO[C@@H]2CCCN[C@H]2c2ccccc2)cc(C(F)(F)F)c1`, the molecule was called inactive in experiment [1] and in experiment [2].
On to `C=C[C@H](N)CCC(=O)O`, for which the outcome in experiment [1] and in experiment [2] was inactive.
Turning to `Cc1cccc(C)c1OC[C@H](C)N`, the result in experiment [1] and in experiment [2] was inactive.
Take `O=C(O)[C@@H]1CCCN[C@H]1C(=O)O`: the call in experiment [1] and in experiment [2] was inactive.
For the molecule `CC[C@]1(O)C[C@H]2CN(CCc3c([nH]c4ccccc34)[C@](C(=O)OC)(c3cc4c(cc3OC)N(C)[C@@H]3[C@](O)(C(=O)OC)[C@H](OC(C)=O)[C@]5(CC)C=CCN6CC[C@]43[C@@H]65)C2)C1`, the outcome in experiment [1] and in experiment [2] was inactive.
With `CSc1nc(N)c2ncn([C@@H]3O[C@@H](COP(=O)(O)OP(=O)(O)OP(=O)(O)O)[C@@H](O)[C@H]3O)c2n1`, the call in experiment [1] and in experiment [2] was inactive.
For `COC(=O)[C@](C)(N)Cc1ccc(O)cc1`, the molecule was called inactive in experiment [1] and in experiment [2].
For the molecule `CCCCCCCCCCCCCCCCCCOC[C@@H](COP(=O)([O-])OCC[N+](C)(C)C)OC`, the outcome in experiment [1] and in experiment [2] was inactive.
For the molecule `CCCCCCCCCCCCCCCC(=O)NC[C@@H](COP(=O)([O-])OCC[N+](C)(C)C)OCC`, the molecule was called inactive in experiment [1] and in experiment [2].
As for `CC(C)CN(C)c1nc(N)c(C(=O)N=C(N)N)nc1Cl`, the molecule was called inactive in experiment [1] and in experiment [2].
Consider `Cc1ccc(OC[C@H](O)[C@H](C)NC(C)C)c2c1CCC2`, for which the molecule was called inactive in experiment [1] and in experiment [2].
On to `CN1CCN([C@@H]2Cc3ccccc3Sc3ccc(Cl)cc32)CC1`, for which, in experiment [1], the call was inactive.
Consider `COC(=O)c1c(-c2cc(OC)c(OC)c(OC)c2)c2ccnc(OCc3ncccn3)c2c(=O)n1Cc1ccnc(C)c1`, for which the result in experiment [1] and in experiment [2] was inactive.
With `CC(=O)N[C@@H](C(=O)O)C(C)(C)SN=O`, the molecule was classed as inactive in experiment [1].
`O=C(O)/C=C\[C@H](O)c1ccc(Cl)cc1`: the call in experiment [1] and in experiment [2] was inactive.
Take `CCCCCCCCCCCCCCCCCC(=O)NC[C@@H](COP(=O)([O-])OCC[N+](C)(C)C)OCC`: the molecule was classed as inactive in experiment [1].
Regarding `CC(C)(C)[C@@]1(O)CCN2C[C@@H]3c4ccccc4CCc4cccc(c43)[C@@H]2C1`, the call in experiment [1] and in experiment [2] was inactive.
`COc1cccc(OC)c1OCCNC[C@@H]1CSc2ccccc2O1`: the outcome in experiment [1] and in experiment [2] was inactive.
With `CCCN(CCC)C(=O)[C@@H](CCC(=O)O)NC(=O)c1ccccc1`, the molecule was classed as inactive in experiment [1] and in experiment [2].
Take `CC(=O)OCC1=C(C(=O)O)N2C(=O)[C@@H](NC(=O)CSc3ccncc3)[C@@H]2SC1`: the call in experiment [1] and in experiment [2] was inactive.
For the molecule `COc1cccc(OC)c1OCCNC[C@@H]1COc2ccccc2O1`, the outcome in experiment [1] and in experiment [2] was inactive.
Take `COC(=O)C1=C(C)NC(C)=C(C(=O)OCCN(C)Cc2ccccc2)[C@@H]1c1cccc([N+](=O)[O-])c1`: the molecule was classed as inactive in experiment [1] and in experiment [2].
Regarding `COc1c2c(nc3ccccc13)O[C@@H]([C@@](C)(O)CO)C2`, the molecule was classed as inactive in experiment [1] and in experiment [2].
Consider `C[C@@H]1C[C@@H]2[C@H]3CCC4=CC(=O)C=C[C@]4(C)[C@]3(Cl)[C@@H](O)C[C@@]2(C)[C@@]1(O)C(=O)CO`, for which the outcome in experiment [1] and in experiment [2] was inactive.
For the molecule `O=C1O/C(=C\Br)CC[C@@H]1c1cccc2ccccc12`, the outcome in experiment [1] and in experiment [2] was inactive.
Consider `O=C(O)[C@H]1CCCN(CCC=C(c2ccccc2)c2ccccc2)C1`, for which the outcome in experiment [1] and in experiment [2] was inactive.
On to `N[C@@H]1CCN(O)C1=O`, for which the result in experiment [1] and in experiment [2] was inactive.
For the molecule `C[C@@H]1c2cccc(O)c2C(O)=C2C(=O)[C@@]3(O)C(O)=C(C(N)=O)C(=O)[C@@H](N(C)C)[C@@H]3[C@@H](O)[C@@H]21`, the molecule was classed as inactive in experiment [1] and in experiment [2].
`c1ccc2c(c1)CCC[C@H]2C1=NCCN1`: the result in experiment [1] and in experiment [2] was inactive.
Turning to `NC(=S)NCCC[C@@H](N)C(=O)O`, the call in experiment [1] and in experiment [2] was inactive.
With `CCNC(=O)[C@@H]1O[C@@H](n2cnc3c(N)nc(NCCc4ccc(CCC(=O)O)cc4)nc32)[C@H](O)[C@@H]1O`, the result in experiment [1] and in experiment [2] was inactive.
As to `CC1=C(C(=O)O)N2C(=O)[C@@H](NC(=O)[C@@H](N)c3ccccc3)[C@@H]2SC1`, the result in experiment [1] and in experiment [2] was inactive.
With `CC#CCOC(=O)c1c(C)nc2sc3c(c2c1N)CC[C@@H](O)C3`, the result in experiment [1] and in experiment [2] was inactive.
For `CC(=O)O[C@]1(C(C)=O)CC[C@@H]2[C@@H]3C=C(Cl)C4=CC(=O)[C@H]5C[C@@H]5[C@]4(C)[C@H]3CC[C@]21C`, the result in experiment [1] and in experiment [2] was inactive.
Regarding `COc1cc([C@@H](O)CO)ccc1OS(=O)(=O)O`, the call in experiment [1] and in experiment [2] was inactive.
With `Nc1nc(Cl)nc2c1ncn2[C@@H]1O[C@@H](CO)[C@@H](O)[C@H]1O`, the outcome in experiment [1] and in experiment [2] was inactive.
With `CC(=O)[C@@H]1CC[C@@H]2[C@@H]3CC=C4C[C@H](OS(=O)(=O)O)CC[C@@]4(C)[C@H]3CC[C@]21C`, the outcome in experiment [1] and in experiment [2] was inactive.
As to `CC1=C(\C=C/C(C)=C/C=C\C(C)=C\C(=O)O)C(C)(C)CCC1`, the molecule was classed as inactive in experiment [1] and in experiment [2].
As for `O=C(/C=C\c1ccc(O)cc1)c1ccc(O)cc1O`, the result in experiment [1] and in experiment [2] was inactive.
Consider `Oc1ccc([C@@H]2CNCCc3c2cc(O)c(O)c3Cl)cc1`, for which the call in experiment [1] and in experiment [2] was inactive.
Regarding `CN1[C@@H]2CC(OC(=O)[C@@H](CO)c3ccccc3)C[C@H]1[C@H]1O[C@H]12` (stereo partly drawn), the call in experiment [1] and in experiment [2] was inactive.
For the molecule `CC(C)[C@H]1C(=O)C(C(N)=O)=C(O)[C@]2(O)C(=O)C3=C(O)c4c(O)ccc(N(C)C)c4C[C@H]3C[C@@H]12`, the outcome in experiment [1] and in experiment [2] was inactive.
In the case of `C#CCN1C(C)=C(C(=O)OC)[C@@H](c2cccc([N+](=O)[O-])c2)C(C(=O)OCC)=C1C`, the result in experiment [1] and in experiment [2] was inactive.
Take `COc1cc2c(cc1O)CC[C@@H]1[C@@H]2CC[C@@]2(C)[C@H](O)CC[C@H]12`: the result in experiment [1] and in experiment [2] was inactive.
Consider `NCCC[C@@](N)(C(=O)O)C(F)F`, for which the result in experiment [1] and in experiment [2] was inactive.
Regarding `CN(C)CCO[C@](C)(c1ccccc1)c1ccccn1`, the result in experiment [1] and in experiment [2] was inactive.
For the molecule `Nc1ccn([C@@H]2O[C@@H](CO)[C@@H](O)[C@H]2O)c(=O)n1`, the call in experiment [1] and in experiment [2] was inactive.
Take `CCOC(=O)C1=C(C)NC(C)=C(C(=O)OC)[C@H]1c1cccc(Cl)c1Cl`: the molecule was called inactive in experiment [1] and in experiment [2].
`C#C[C@]1(O)CC[C@H]2[C@H]3CCC4=Cc5oncc5C[C@]4(C)[C@@H]3CC[C@]21C`: the call in experiment [1] and in experiment [2] was inactive.
Regarding `Nc1ncnc2c1ncn2[C@@H]1O[C@@H](C(=O)NC2CC2)[C@H](O)[C@@H]1O`, the molecule was classed as inactive in experiment [1] and in experiment [2].
Consider `CC[C@H](C)[C@@H]1O[C@]2(CC[C@@H]1C)C[C@H]1C[C@H](CC=C(C)[C@@H](O[C@H]3C[C@H](OC)[C@H](O[C@H]4C[C@H](OC)[C@H](O)[C@H](C)O4)[C@H](C)O3)[C@@H](C)C=CC=C3CO[C@@H]4[C@@H](O)C(C)=C[C@H](C(=O)O1)[C@@]34O)O2`, for which the molecule was called inactive in experiment [1] and in experiment [2].
On to `CO[C@]1(C2=NCCN2)COc2ccccc2O1`, for which the molecule was called inactive in experiment [1] and in experiment [2].
For `CC(C)(C)NC[C@H](O)COc1cccc2[nH]c(=O)[nH]c12`, the result in experiment [1] and in experiment [2] was inactive.
For the molecule `Cc1ccc(/C(=C/CN2CCCC2)c2ccccn2)cc1`, the molecule was classed as inactive in experiment [1] and in experiment [2].
For `NC(N)=N[C@H](CCC(=O)O)C(=O)O`, the molecule was called inactive in experiment [1] and in experiment [2].
Take `N.N.N.N.N.N.N.N.N.N.N.N.N.N.O.O.[Ru].[Ru].[Ru]`: the molecule was classed as inactive in experiment [1] and in experiment [2].

The values above are taken from PubChem BioAssay (NCATS).
